Measured values: the supplement of paper PMC10849652
Targets with a hit are over-represented here; the source holds about 7,900 in all. About 0.6% of all pairs of compound and target were hits. Unmarked numbers belong to inactive results.

Columns and labels:
Assay in all cases: log2 fold change, soluble protein after heating vs DMSO (PISA); higher = thermal stabilisation; K562 cells, 10 uM, 30 min; active = over 0.2 and 3.5 SD of the protein, either way, in both replicates (recomputed)
IRAK-1-4 Inhibitor I = compound: C1COCCN1CCN2C3=CC=CC=C3N=C2NC(=O)C4=CC(=CC=C4)[N+](=O)[O-] [IRAK-1-4 Inhibitor I]
Summary of the method: (§1)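 Soluble protein was defined as the supernatant after 21,000xg for 90 min. It came from K562 cells at 2×10^6 cells/mL given 10 μM compound for 30 min, heated in aliquots for 3 min across 48°C-58°C, pooled, and extracted in PBS with 0.5% NP-40 at 4°C, and was quantified by TMTpro 16plex LC-MS/MS with equalised channel sums. Thermal stability against control samples, from duplicates, is reported as log2 fold change.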

[1] = compound: CC(=O)c1cnc2ccc(-c3cc(Cl)c(O)c(Cl)c3)nc2c1N[C@H]1CC[C@H](CN(C)C)CC1
Summary of the method: as §1

ralimetinib = compound: CC(C)(C)Cn1c(N)nc2ccc(-c3[nH]c(C(C)(C)C)nc3-c3ccc(F)cc3)nc21 [ralimetinib]
Summary of the method: as §1

[2] = compound: CC(C)(O)CC(=O)NCCn1ccc2ncnc(Nc3ccc(Oc4cccc(C(F)(F)F)c4)c(Cl)c3)c21
Summary of the method: as §1

[3] = compound: CC(C)C1=C2N=C(C=C(N2N=C1)NCC3=CC=CC=C3)NCCCCCCN
Summary of the method: as §1

[4] = compound: CC(C)C[C@@H](C=O)NC(=O)[C@H](CC(C)C)NC(=O)[C@H](CC(C)C)NC(=O)OCc1ccccc1
Summary of the method: as §1

pinometostat = compound: CC(C)N(C[C@H]1O[C@@H](n2cnc3c(N)ncnc32)[C@H](O)[C@@H]1O)[C@H]1C[C@@H](CCc2nc3cc(C(C)(C)C)ccc3[nH]2)C1 [pinometostat]
Summary of the method: as §1

[5] = compound: CC1=C(C(CC(=O)N1)C2=CC=C(C=C2)C(F)(F)F)C(=O)NC3=C(C=C4C(=C3)C=NN4)F
Summary of the method: as §1

[6] = compound: CC1=C(C2=C(C=C1)C(=O)C3=CC=CC=C3N2CCCN)C
Summary of the method: as §1

[7] = compound: CC1=C(C=C(C=C1)NC(=O)C2=CC(=CC=C2)C(C)(C)C#N)NC3=CC4=C(C=C3)N=CN(C4=O)C
Summary of the method: as §1

[8] = compound: CC1=C(C=C(C=C1)NC(=O)C2=CC(=CC=C2)N(C)C)NC(=O)C3=CC=C(C=C3)O
Summary of the method: as §1

[9] = compound: CC1=CC=C(C=C1)SC2=C3C=C(SC3=CN=C2)C(=O)N
Summary of the method: as §1

[10] = compound: CC1=NC(=CC=C1)C2=C(N=C(N2)C(C)(C)C)C3=CC4=NC=CN=C4C=C3
Summary of the method: as §1

Nexturastat A = compound: CCCCN(Cc1ccc(C(=O)NO)cc1)C(=O)Nc1ccccc1 [Nexturastat A]
Summary of the method: as §1

vemurafenib = compound: CCCS(=O)(=O)Nc1ccc(F)c(C(=O)c2c[nH]c3ncc(-c4ccc(Cl)cc4)cc23)c1F [vemurafenib]
Summary of the method: as §1

[11] = compound: CCCS(=O)(=O)Nc1ccc(F)c(C(=O)c2c[nH]c3ncc(Cl)cc23)c1F
Summary of the method: as §1

[12] = compound: CCCc1cc(C)[nH]c(=O)c1CNC(=O)c1cc(-c2ccnc(N3CCN(C)CC3)c2)cc2c1cnn2C(C)C
Summary of the method: as §1

givinostat = compound: CCN(CC)Cc1ccc2cc(COC(=O)Nc3ccc(C(=O)NO)cc3)ccc2c1 [givinostat]
Summary of the method: as §1

ibrutinib = compound: C=CC(=O)N1CCC[C@@H](n2nc(-c3ccc(Oc4ccccc4)cc3)c3c(N)ncnc32)C1 [ibrutinib]
Summary of the method: as §1

barasertib = compound: CCN(CCCOc1ccc2c(Nc3cc(CC(=O)Nc4cccc(F)c4)[nH]n3)ncnc2c1)CCOP(=O)(O)O [barasertib]
Summary of the method: as §1

UniProt O43524, sequence (O43524 whole entry, looked up): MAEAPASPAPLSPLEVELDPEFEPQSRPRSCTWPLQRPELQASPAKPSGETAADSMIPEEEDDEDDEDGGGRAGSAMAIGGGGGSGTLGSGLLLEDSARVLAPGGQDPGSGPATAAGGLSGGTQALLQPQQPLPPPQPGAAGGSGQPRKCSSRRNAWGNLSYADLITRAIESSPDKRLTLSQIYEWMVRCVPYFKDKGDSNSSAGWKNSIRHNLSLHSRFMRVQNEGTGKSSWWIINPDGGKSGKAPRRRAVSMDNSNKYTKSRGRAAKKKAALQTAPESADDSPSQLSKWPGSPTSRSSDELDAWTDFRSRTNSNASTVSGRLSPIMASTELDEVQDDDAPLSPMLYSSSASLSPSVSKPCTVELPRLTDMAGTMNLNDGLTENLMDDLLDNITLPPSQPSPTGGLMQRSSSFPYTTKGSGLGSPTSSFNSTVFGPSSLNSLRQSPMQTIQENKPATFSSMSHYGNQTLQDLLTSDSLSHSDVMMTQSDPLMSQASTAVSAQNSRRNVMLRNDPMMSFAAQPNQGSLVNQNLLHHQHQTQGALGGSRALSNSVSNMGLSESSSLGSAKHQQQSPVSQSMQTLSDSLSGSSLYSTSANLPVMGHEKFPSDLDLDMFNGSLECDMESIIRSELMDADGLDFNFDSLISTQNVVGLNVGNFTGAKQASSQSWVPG
UniProt O14976, sequence (O14976 whole entry, looked up): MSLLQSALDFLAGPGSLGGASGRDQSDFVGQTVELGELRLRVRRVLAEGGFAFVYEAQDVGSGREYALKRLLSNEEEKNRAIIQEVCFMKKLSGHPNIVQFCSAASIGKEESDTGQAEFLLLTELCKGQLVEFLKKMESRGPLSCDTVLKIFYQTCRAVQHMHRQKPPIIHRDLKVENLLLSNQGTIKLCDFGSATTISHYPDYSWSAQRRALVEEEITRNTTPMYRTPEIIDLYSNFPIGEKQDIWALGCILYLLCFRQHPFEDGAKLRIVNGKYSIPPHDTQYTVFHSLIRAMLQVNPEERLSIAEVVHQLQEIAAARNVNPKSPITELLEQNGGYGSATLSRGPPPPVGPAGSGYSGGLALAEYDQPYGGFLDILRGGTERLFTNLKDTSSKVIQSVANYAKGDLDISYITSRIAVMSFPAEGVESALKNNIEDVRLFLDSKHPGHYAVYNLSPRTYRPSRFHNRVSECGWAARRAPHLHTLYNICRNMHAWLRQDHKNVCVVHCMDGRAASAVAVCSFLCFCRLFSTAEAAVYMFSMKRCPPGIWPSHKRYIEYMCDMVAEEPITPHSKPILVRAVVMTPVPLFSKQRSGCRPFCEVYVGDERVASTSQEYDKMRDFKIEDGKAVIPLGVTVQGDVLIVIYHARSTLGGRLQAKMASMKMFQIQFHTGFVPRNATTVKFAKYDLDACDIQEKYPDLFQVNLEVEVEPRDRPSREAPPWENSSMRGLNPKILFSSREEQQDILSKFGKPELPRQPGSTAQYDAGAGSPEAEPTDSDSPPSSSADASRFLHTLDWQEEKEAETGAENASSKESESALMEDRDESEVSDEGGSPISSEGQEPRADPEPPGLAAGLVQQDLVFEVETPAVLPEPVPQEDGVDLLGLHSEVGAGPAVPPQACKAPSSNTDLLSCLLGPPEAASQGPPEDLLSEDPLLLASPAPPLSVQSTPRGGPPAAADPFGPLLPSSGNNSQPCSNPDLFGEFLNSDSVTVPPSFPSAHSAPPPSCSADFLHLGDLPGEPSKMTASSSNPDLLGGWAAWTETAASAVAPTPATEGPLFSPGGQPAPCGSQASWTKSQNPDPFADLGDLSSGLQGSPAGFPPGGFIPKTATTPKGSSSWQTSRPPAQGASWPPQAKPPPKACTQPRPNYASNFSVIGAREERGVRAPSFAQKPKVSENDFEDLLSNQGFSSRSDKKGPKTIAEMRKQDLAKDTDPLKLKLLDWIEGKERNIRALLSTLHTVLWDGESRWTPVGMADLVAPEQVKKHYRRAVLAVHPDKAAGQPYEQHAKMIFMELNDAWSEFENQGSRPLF
UniProt Q9HCG7, sequence (Q9HCG7 whole entry, looked up): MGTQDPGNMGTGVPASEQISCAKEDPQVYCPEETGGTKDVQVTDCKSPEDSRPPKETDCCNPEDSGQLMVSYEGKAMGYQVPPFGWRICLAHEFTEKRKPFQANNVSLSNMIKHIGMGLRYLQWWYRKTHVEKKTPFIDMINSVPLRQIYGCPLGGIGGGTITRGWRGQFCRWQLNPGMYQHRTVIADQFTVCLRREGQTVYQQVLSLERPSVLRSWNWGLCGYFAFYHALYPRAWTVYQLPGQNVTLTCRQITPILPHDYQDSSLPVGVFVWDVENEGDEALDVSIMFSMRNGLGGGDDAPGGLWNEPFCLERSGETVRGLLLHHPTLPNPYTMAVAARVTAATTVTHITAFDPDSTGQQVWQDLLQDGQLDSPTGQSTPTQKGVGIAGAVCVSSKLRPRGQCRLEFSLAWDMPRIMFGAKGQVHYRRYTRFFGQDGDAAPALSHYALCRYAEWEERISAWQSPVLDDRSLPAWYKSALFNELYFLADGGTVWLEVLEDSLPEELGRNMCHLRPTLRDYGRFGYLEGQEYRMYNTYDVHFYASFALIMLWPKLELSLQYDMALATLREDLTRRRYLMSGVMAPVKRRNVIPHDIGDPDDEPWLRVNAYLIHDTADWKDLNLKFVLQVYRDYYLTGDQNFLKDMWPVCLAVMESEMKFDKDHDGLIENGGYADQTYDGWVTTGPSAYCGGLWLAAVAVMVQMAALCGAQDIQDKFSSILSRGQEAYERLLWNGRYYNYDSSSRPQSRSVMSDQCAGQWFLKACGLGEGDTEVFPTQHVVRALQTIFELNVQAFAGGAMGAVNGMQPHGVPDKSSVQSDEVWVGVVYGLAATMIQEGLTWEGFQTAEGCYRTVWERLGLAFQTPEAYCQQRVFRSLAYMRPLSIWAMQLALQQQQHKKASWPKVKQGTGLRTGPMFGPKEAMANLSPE
UniProt Q9H6D7, sequence (Q9H6D7 whole entry, looked up): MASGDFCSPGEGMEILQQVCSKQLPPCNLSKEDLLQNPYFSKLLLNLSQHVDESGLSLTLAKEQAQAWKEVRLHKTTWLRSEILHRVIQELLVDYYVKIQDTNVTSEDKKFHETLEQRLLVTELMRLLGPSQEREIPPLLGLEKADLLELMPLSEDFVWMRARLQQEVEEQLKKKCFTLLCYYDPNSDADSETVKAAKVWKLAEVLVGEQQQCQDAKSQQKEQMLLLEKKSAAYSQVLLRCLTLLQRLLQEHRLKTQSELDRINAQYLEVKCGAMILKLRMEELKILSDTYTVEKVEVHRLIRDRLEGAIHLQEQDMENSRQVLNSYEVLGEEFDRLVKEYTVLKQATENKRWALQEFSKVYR
UniProt Q8IVV7, sequence (Q8IVV7 whole entry, looked up): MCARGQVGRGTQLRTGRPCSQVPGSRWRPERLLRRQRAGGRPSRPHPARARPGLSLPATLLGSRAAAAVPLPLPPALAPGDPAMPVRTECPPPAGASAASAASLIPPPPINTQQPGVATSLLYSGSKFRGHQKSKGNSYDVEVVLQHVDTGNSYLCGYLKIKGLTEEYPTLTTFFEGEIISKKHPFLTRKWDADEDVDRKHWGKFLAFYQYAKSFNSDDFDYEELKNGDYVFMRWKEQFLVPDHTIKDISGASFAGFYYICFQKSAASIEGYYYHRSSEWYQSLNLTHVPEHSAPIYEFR
UniProt Q9Y324, sequence (Q9Y324 whole entry, looked up): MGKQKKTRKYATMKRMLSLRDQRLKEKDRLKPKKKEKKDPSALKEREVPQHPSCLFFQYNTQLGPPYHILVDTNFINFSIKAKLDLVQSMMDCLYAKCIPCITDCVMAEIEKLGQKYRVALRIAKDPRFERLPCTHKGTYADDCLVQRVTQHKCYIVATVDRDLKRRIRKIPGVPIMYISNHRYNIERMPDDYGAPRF
UniProt A6NDN3, sequence (A6NDN3 whole entry, looked up): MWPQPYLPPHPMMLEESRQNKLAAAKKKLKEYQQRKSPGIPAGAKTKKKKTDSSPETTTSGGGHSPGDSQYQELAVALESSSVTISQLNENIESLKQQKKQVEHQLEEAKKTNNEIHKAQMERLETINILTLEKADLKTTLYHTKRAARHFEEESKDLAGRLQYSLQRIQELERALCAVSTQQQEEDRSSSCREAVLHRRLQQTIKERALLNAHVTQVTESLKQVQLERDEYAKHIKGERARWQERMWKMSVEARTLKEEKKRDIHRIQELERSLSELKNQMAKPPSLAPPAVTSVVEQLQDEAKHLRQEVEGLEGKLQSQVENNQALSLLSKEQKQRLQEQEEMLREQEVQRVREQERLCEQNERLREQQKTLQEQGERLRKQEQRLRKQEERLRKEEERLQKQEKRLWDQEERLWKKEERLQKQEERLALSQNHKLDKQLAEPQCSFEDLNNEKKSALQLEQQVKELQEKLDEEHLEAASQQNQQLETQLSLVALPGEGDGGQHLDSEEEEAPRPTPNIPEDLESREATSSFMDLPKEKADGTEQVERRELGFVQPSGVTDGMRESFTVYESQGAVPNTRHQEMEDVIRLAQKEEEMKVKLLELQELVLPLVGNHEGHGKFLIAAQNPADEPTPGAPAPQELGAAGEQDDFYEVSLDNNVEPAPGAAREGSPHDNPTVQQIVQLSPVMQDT
UniProt Q13227, sequence (Q13227 whole entry, looked up): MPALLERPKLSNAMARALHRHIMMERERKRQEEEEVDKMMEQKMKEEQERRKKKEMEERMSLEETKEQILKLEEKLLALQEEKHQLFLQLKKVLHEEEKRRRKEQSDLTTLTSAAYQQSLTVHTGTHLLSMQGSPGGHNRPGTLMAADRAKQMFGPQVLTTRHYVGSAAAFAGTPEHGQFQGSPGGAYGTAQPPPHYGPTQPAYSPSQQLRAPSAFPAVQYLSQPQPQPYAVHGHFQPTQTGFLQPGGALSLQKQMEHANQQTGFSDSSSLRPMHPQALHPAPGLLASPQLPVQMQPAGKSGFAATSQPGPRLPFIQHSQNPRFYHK

Target | log2 fold change (IRAK-1-4 Inhibitor I) | log2 fold change [1] | log2 fold change (ralimetinib) | log2 fold change [2] | log2 fold change [3] | log2 fold change [4] | log2 fold change (pinometostat) | log2 fold change [5] | log2 fold change [6] | log2 fold change [7] | log2 fold change [8] | log2 fold change [9] | log2 fold change [10] | log2 fold change (Nexturastat A) | log2 fold change (vemurafenib) | log2 fold change [11] | log2 fold change [12] | log2 fold change (givinostat) | log2 fold change (ibrutinib) | log2 fold change (barasertib)
FCHO1 (UniProt O14526) | -0.114 | -0.593 (active) | -0.081 | -0.073 | 0.045 | 0.191 | 0.05 | 0.094 | -0.011 | 0.103 | -0.023 | 0.004 | -0.016 | 0.053 | 0.254 | 0.037 | -0.003 | 0.073 |  | 
HAUS4 (UniProt Q9H6D7) |  | -0.107 | 0.112 | 0.246 | -0.51 (active) | 0.139 |  | 0.095 | 0.048 | -0.143 | 0.003 | 0.084 |  | -0.061 | -0.049 | 0.012 | -0.269 | 0.08 | 0.103 | -0.16
IFNGR1 (UniProt P15260) |  | -0.086 | -0.017 | -0.067 | 0.199 | 0.14 |  | 0.054 | -0.093 | -0.246 | 0.048 | -0.056 |  | 0.743 (active) | -0.124 | -0.181 | -0.174 | 0.281 | 0.224 | 0.028
HDAC10 (UniProt Q969S8) |  | 0.137 | 0.006 |  | -0.124 | -0.026 |  | 0.037 | -0.287 |  | 0.027 | -0.001 |  |  | 0.231 | 0.046 | 0.056 | 0.153 | -0.01 | -0.117
GID4 (UniProt Q8IVV7) |  | 0.025 | -0.019 | 0.016 | 0.028 | 0.027 |  | 0.023 | -0.071 | 0.028 | 0.003 | -0.07 |  | 0.058 | -0.181 | -0.271 (active) | -0.035 | -0.03 | 0.035 | -0.1
GPS2 (UniProt Q13227) | -0.013 |  | -0.19 | -0.052 | 0.027 | -0.069 | 0.019 | 0.006 | -0.135 | -0.13 | -0.04 | -0.17 | -0.013 | -0.316 (active) | 0.019 | -0.01 | 0.026 | -0.145 | -0.006 | -0.008
FBXO9 (UniProt Q9UK97) | -0.034 |  | 0.137 |  | -0.101 | 0.088 | 0.038 | -0.062 | 0.137 |  | 0.009 | 0.064 | -0.025 |  | 0 | 0.061 | 0.052 | 0.111 | -0.119 | 0.117
HNRNPK isoform 3 (UniProt P61978) | -0.011 |  | 0.03 | 0.087 | 0.075 | 0.041 | -0.021 | -0.039 | 0.21 | -0.015 | 0.027 |  | 0.066 | 0.085 | -0.066 |  | -0.067 | 0.062 | -0.001 | -0.136
GOLGA6B (UniProt A6NDN3) | -0.034 |  |  | 0.025 | 0.165 |  | -0.137 | -0.19 |  | -0.035 |  |  | 0.033 | -0.099 | 0.882 (active) |  | -0.113 | 0.002 | 0.013 | 0.011
GPNMB (UniProt Q14956) |  |  |  | 0 | 0.108 |  |  |  |  |  |  |  |  | 1.64 (active) |  |  |  | 0.671 |  | 
FOXO3 (UniProt O43524) | -0.046 | -0.427 | -0.083 | 0.086 | -0.091 | 0.234 | 0 |  | 0.081 | 0.247 | -0.039 | 0.037 | 0.119 | 0.024 | -0.023 | 0.017 | -0.159 | 0.012 |  | 
FCF1 (UniProt Q9Y324) | -0.083 |  | 0.223 | 0.032 |  | 0.074 | 0.334 |  | -1.04 (active) | 0.017 | -0.011 | -0.114 | -0.187 | 0.271 | -0.139 | -0.167 | 0.324 |  |  | 
HNRNPUL1 (UniProt M0R247) | 0.041 | -0.259 |  |  | 0.121 |  | -0.025 | 0.031 | 0.008 | -0.059 |  | -0.148 | -0.075 |  |  | -0.15 |  | 0.001 |  | 
GREB1 (UniProt Q4ZG55) | 0.04 | 0.037 |  | -0.032 | 0.26 |  | -0.095 |  | 0.066 | -0.003 |  |  | -0.338 | 0.755 (active) | 0.047 |  |  | 0.294 |  | 
GBA2 (UniProt Q9HCG7) | -0.082 | -0.073 |  | 0.048 | 0.326 |  | 0.121 | 0.003 | -0.003 | -0.079 |  | -0.043 | 0 | 0.051 | 0 | -0.032 | -0.076 | -0.02 | -0.027 | 0.008
GAB2 (UniProt Q9UQC2) | -0.097 | -0.573 | 0.059 | -0.242 | -0.616 | 0.094 | 0.081 |  | 0.004 | -0.053 | -0.21 | 0.022 | 0.077 | 0.075 | -0.071 | -0.349 | 0.099 | 0.101 |  | 
GAK (UniProt O14976) | -0.222 | 1.15 | 1.13 | -0.015 | -0.81 | 0.084 | 0.344 | -0.213 | -0.187 | 0.214 | 0.038 | -0.337 | -0.14 | 0.452 | -0.06 | 0.114 | 0.17 | 0.64 |  | 
